Data reported in PubChem BioAssay (NCI).
This is part of a sample that, as a whole, favours compounds with a hit. Of some 83,000 tested, about 20% had one in any assay.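 Activity criterion: percent growth below 10, measured after cells in 96-well plates were exposed to a single compound concentration for 48 hours.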 Values without a mark were called inactive. The source made the active and inactive calls.

system: NCI-H322M lung; assay: NCI-60 one-dose screen, 48 h (100 = growth as untreated, 0 = no growth, -100 = all killed); conditions: 10 µM unless noted

Row | SMILES | growth
1 | COC(=O)c1sccc1-c1cc(O)c(C(=O)Nc2ccccc2)s1 | 93.3%
2 | O=C(C1=Cc2cc3ccccc3n2Cc2cnnn21)c1ccc(F)cc1 | 99.1%
3 | Cc1cccc(N2C(=O)/C(=C/C(Cl)=C/c3ccc([N+](=O)[O-])cc3)SC2=S)c1C | 82.2%
4 | CS(=O)/C(C#N)=C\C=C\c1cccc(Cl)c1 (stereo not given) | 24.1%
5 | CCOC(=O)/C=C1\S/C(=N\Nc2cc(=O)[nH]c3ccc(Br)cc23)N(c2ccccc2)C1=O | 90.5%
6 | Cc1ccc2nc(-c3ccc(C(=O)N/N=C/c4ccc([N+](=O)[O-])cc4)cc3)[nH]c2c1 | 104%
7 | COc1ccc(/C=C/C(c2cc(OC)c(OC)c(OC)c2)n2cncn2)cc1O (stereo not given) | 54.7%
8 | CCCCCCCCCCCCCCCCCCOc1ccccc1CC(=O)NCC[N+](C)(C)C | 66.9%
9 | CCOC(=O)c1c(C)nc2ccccc2c1/C=C/c1ccc(F)cc1 | 94.7%
10 | N#Cc1c(-c2ccccc2)cc(-c2ccccc2)n(CCCCC(=O)NO)c1=O | 92.2%
11 | COc1cc(Cc2cc(OC)c(O)c(OC)c2)cc(OC)c1O | 94.2%
12 | COc1cc(/C=C/c2cc(/C=C/c3ccc(O)c(OC)c3)n(C(=O)Nc3ccc(Cl)cc3)n2)ccc1O | 22.1%
13 | NS(=O)(=O)c1ccc(C(=O)NN2C(=O)c3ccccc3C2=O)cc1 | 110%
14 | CS(=O)(=O)c1ccc(-c2nc3ccccc3n2CC(=O)N/N=C/c2ccccc2)cc1 | 95.5%
15 | CCn1cc(C(=O)N/N=C/c2cccc(F)c2)c(=O)c2cc(F)c(N3CCNC(C)C3)c(F)c21 (stereo not given) | 83.4%
16 | CCCC(=O)NC(c1ccc2c(c1)OCO2)c1cc(Cl)c2cccnc2c1O (stereo not given) | 42.1%
17 | O=C(c1cccc(N2CCOCC2)n1)c1c[nH]c2ccccc12 | 97%
18 | Cc1cc(C(=O)CCCC(=O)c2cc(C)c(O)c(C)c2)cc(C)c1O | 114%
19 | O=C(/C=C/c1ccccc1)c1cccc2ccccc12 | 57.5%
20 | CNC(=O)c1cc(Oc2ccc3c(c2)sc2nc(-c4ccc(NC(=O)[C@@H](NC(=O)OC)C(C)C)cc4)cn23)ccn1 | 107%

Row | SMILES | growth
21 | FC(F)(F)c1[nH]ncc1-c1nc2ccc3[nH]ncc3c2c2c1CCCC2 | 3.13% (active)
22 | COC(=O)c1ccc2c(c1)c1c(C)c3cnccc3c(C)c1n2C | -14% (active)
23 | CC1=C2[C@@H](CC1)[C@]1(C)O[C@@](C3CCNCC3)(C[C@H]1OC(=O)CO)[C@H]2OC(=O)/C=C/c1ccccc1 | 105%
24 | CCOC(=O)CC1CSC(N/N=C/c2ccc(F)c(Br)c2)=N1 (stereo not given) | 109%
25 | O=C1/C(=C/c2cccc(Br)c2)COc2ccc(O)cc21 | 97.4%
26 | O=C(Cn1nc(-c2cccc3ccccc23)ccc1=O)NCc1cccc(Cl)c1 | 70.4% [50 µM]
27 | COc1cc(O)c2c(=O)c3c(CC=C(C)C)cc(OC)c(O)c3oc2c1 | 38.3%
28 | Nc1ccc(Br)cc1C(F)(F)F | 119%
29 | O=C(Nc1ccc(Oc2cccc(Cl)c2)c(Cl)c1)c1cccnn1 | 93.9%
30 | COc1cccc(-c2cn3nc(-c4cn(C)c5ccccc45)sc3n2)c1 | 96.9%
31 | c1ccc(-c2c(-c3ccccc3)[n+](Cc3ccc4ccccc4c3)cn2Cc2ccc3ccccc3c2)cc1 | -20.8% (active)
32 | COc1ccc(C2[C@@H](c3ccccc3)C(=O)N2c2cc(OC)c(OC)c(OC)c2)cc1F (stereo not given in full) | 38.2%
33 | CC(C)CCC[C@@H](C)[C@H]1CC[C@H]2[C@@H]3CC=C4c5sc(Nc6cc(C(F)(F)F)cc(C(F)(F)F)c6)nc5CC[C@]4(C)[C@H]3CC[C@]12C | 99.1%
34 | Nc1cc(C(=O)O)cc(-n2c(O)c(C=C3N=c4ccccc4=N3)sc2=S)c1 | 99.2%
35 | COc1cccc(CNc2c3ccccc3nc3ccccc23)c1OC | 41.6%
36 | Clc1ccc(Nc2ncc(Cc3cccc(Cl)c3Cl)s2)cc1 | 110%
37 | CCOC(=O)c1cnn(CC(C)O)c1NC(=O)NCc1cccc(F)c1 (stereo not given) | 97.7%
38 | C=C1C(=O)O[C@@H]2C3C(=C(C)CC[C@@H]12)CC1O[C@]13C (stereo not given in full) | 95.8% [6.75 µM]
39 | CCOC(=O)C1=C(c2ccccc2)N=C2N(c3ccccc3)N=C(C(C)=O)N2C1c1ccc(F)cc1 (stereo not given) | 99.2%
40 | CCCOC(=O)Nc1nc2ccc(SCC)cc2s1 | 99.3%
